# Assay results: PubChem BioAssay (Tox21)
# “And” between values parts separate entries of the source, which are not always exact repeats. Equal values may be shown once. Records with an inconclusive call do not appear. Entries that show only a call come without a potency. More than one record can exist for a structure, and the calls need not agree. The source made the active and inactive calls. Unless noted, calls come from the whole dose curve.
# Key:
# [1] = Nuclear factor erythroid 2-related factor 2/antioxidant responsive element (Nrf2/ARE) small molecule agonists: qHTS cell viability counter screen in human keratinocytes (AID 1919968; active = well fitted curve in the direction sought with a large enough effect in the repeat runs; an effect the other way counts as inactive or inconclusive; note: nearly all actives have a fitted effect of over 55% in size; note: potency is the fitted concentration of half-maximal effect)
# Summary of the method: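 In human HaCaT keratinocytes stably expressing an ARE-driven luciferase, compound exposure lasted 23 h at 37 C under 5% CO2. Viable cells are quantified with a protease-based fluorogenic reagent (CellTiter-Fluor) read 1 h after addition.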
# [2] = Nuclear factor erythroid 2-related factor 2/antioxidant responsive element (Nrf2/ARE) small molecule agonists: luciferase reporter gene qHTS assay in human keratinocytes (AID 1919969); note: nearly all actives have a fitted effect of over 35% in size; note: potency is the fitted concentration of half-maximal effect
# [3] = target: Gonadotropin-releasing hormone receptor (Homo sapiens) (UniProt P30968); test: Human gonadotropin-releasing hormone receptor (GnRHR) small molecule agonists, calcium flux assay in GnRHR-HEK293 cells (AID 1920063); note: nearly all actives have a fitted effect of over 35% in size
# Summary of the method: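 Intracellular calcium rise is the read-out: engineered human GnRHR HEK293 cells, dye-loaded, are exposed to DMSO-dissolved compounds and fluorescence at Ex/Em 480/540 is tracked for 3 min.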
# [4] = target: KiSS-1 receptor (Homo sapiens) (UniProt Q969F8); test: Human kisspeptin (KISS1R) small molecule agonists, calcium flux assay in KISS1R-HEK293 cells (AID 1920064; active = well fitted curve in the direction sought with a large enough effect in the repeat runs; an effect the other way counts as inactive or inconclusive)
# Summary of the method: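 Concentration-response testing used 15 concentrations in triplicate on human KISS1R-expressing HEK293 cells. Calcium-dependent fluorescence (Ex/Em 480/540) was followed kinetically for 3 min after compound transfer.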
# [5] = p53 small molecule agonists, cell-based qHTS assay with rat liver microsomes (AID 1963578)
# Summary of the method: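 Rat liver microsome activation: microsomes 0.5 mg/mL, NADPH 0.5 mg/mL final; p53RE-bla cells, 16 h 37 C; LiveBLAzer readout, 2 h RT dark.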
# [6] = p53 small molecule agonists, cell-based qHTS assay with human liver microsomes: qHTS cell viability counter screen (AID 1963579); note: nearly all actives have a fitted effect of over 45% in size; note: potency is the fitted concentration of half-maximal effect
# Summary of the method: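 Luminescent CellTiter-Glo read-out, 30 min at room temperature, gauged cytotoxicity in p53RE-bla cells exposed 16 h at 37 C to DMSO-dissolved compounds with metabolic activation by human liver microsomes and NADPH, each 0.5 mg/mL final.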
# [7] = p53 small molecule agonists, cell-based qHTS assay with rat liver microsomes: qHTS cell viability counter screen (AID 1963580); note: nearly all actives have a fitted effect of over 45% in size; note: potency is the fitted concentration of half-maximal effect
# Summary of the method: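 Counter screen for cytotoxicity under metabolic activation: rat liver microsomes and NADPH, 0.5 mg/mL final each, added with compounds to p53RE-bla HCT-116 cells; 16 h at 37 C, then ATP luminescence read.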
# [8] = p53 small molecule agonists, cell-based qHTS assay: qHTS cell viability counter screen (AID 1963581); note: nearly all actives have a fitted effect of over 45% in size
# Summary of the method: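 Luminescence from CellTiter-Glo, reflecting ATP content, serves as the cytotoxicity measure; it is taken after the 2 h reporter substrate step in HCT-116 p53RE-bla cells dosed for 16 h at 37 C.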
# [9] = p53 small molecule agonists, cell-based qHTS assay (AID 1963582; active = well fitted activation curve with a large enough effect in the signal ratio in the repeat runs, not every such curve was filed as active; the % refers to the signal ratio)
# Summary of the method: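 After plating, p53RE-bla cells sat 5 h in the incubator; compounds or DMSO vehicle were pinned in; a 16 h incubation at 37 C followed; FRET substrate was added and, 2 h later at RT, fluorescence was measured.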
# [10] = target: 5-hydroxytryptamine receptor 2A (Homo sapiens) (UniProt P28223); test: 5-hydroxytryptamine receptor 2A (HTR2A) small molecule antagonists, cell-based qHTS assay (AID 1963586); note: nearly all actives have a fitted effect of over 45% in size
# Summary of the method: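 CHO cells stably expressing human HTR2A were plated for 18 h at 37 C, then loaded with calcium dye for 1 h. Compounds were preincubated 5 min at room temperature before DOI (4 nM solution) was added. Kinetic fluorescence was read for 3 min.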
# [11] = target: 5-hydroxytryptamine receptor 2A (Homo sapiens) (UniProt P28223); test: 5-hydroxytryptamine receptor 2A (HTR2A) small molecule agonists, cell-based qHTS assay (AID 1963587); note: nearly all actives have a fitted effect of over 30% in size
# Summary of the method: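 HTR2A-CHO cells, plated 18 h at 37 C/5% CO2, dye-loaded 1 h at 37 C; compounds in DMSO added by pin tool (agonist mode). Intracellular calcium flux read as kinetic fluorescence on FDSS over 2 min at 1 s intervals.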
# [12] = target: Muscarinic acetylcholine receptor M1 (Homo sapiens) (UniProt P11229); test: Cholinergic receptor muscarinic 1 (CHRM1) small molecule antagonists, cell-based qHTS assay (AID 1963588); note: nearly all actives have a fitted effect of over 40% in size
# Summary of the method: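 Compounds were tested at 15 concentrations in three independent runs. Dye-loaded CHRM1-CHO cells were exposed 5 min at room temperature before stimulation by acetylcholine added at 50nM. Intracellular calcium was read kinetically on FDSS for 3 min.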
# [13] = target: Muscarinic acetylcholine receptor M1 (Homo sapiens) (UniProt P11229); test: Cholinergic receptor muscarinic 1 (CHRM1) small molecule agonists, cell-based qHTS assay (AID 1963589); note: nearly all actives have a fitted effect of over 35% in size
# Summary of the method: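 Fluorescent calcium dye reports M1 activation in stably transfected CHO cells. Compounds, 15 concentrations, added after 1 h dye loading at 37 C; kinetic reading at 1 sec intervals.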
# [14] = cAMP Responsive Elements (CRE) small molecule agonists, cell-based qHTS assay (AID 1963590)
# Summary of the method: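 Compound exposure lasted 3 h at 37 C/5% CO2 in CRE-bla HEK 293T cells grown in assay medium with 10% dialyzed FBS and 25 mM HEPES. Reporter signal came from LiveBLAzer B/G FRET substrate, 2 h, room temperature.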
# [15] = cAMP Responsive Elements (CRE) small molecule antagonists, cell-based qHTS assay (AID 1963591; active = well fitted inhibition curve with a large enough effect in the signal ratio in the repeat runs, not every such curve was filed as active; the % refers to the signal ratio; note: potency is the fitted concentration of half-maximal effect)
# Summary of the method: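 Stimulation used NKH477 at a final 0.25 uM for 3 h in compound-treated CRE-bla HEK293T cells, seeded 18 h beforehand. Reporter activity was measured with LiveBLAzer B/G FRET substrate after 2 h at room temperature.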
# [16] = target: Beta-2 adrenergic receptor (Homo sapiens) (UniProt P07550); test: Adrenergic beta2 receptor (ADRB2) small molecule antagonists, cell-based qHTS assay (AID 1963592); note: series mostly up to about 92 µM; nearly all actives have a fitted effect of over 50% in size
# Summary of the method: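 Assay format: CHO-ADRB2 cells, 18-20hr seeding at 37C/5% CO2, then compound plus 1nM isoproterenol agonist mix for 0.5hr RT. Homogeneous time-resolved fluorescence cAMP detection after 1hr, expressed as 665/615 nm ratio.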
# [17] = target: Beta-2 adrenergic receptor (Homo sapiens) (UniProt P07550); test: Adrenergic beta2 receptor (ADRB2) small molecule agonists, cell-based qHTS assay (AID 1963593);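 note: CHO cells stably overexpressing human ADRB2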
# Summary of the method: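 CHO cells stably over-expressing ADRB2 were plated overnight at 37C, then dosed with compounds plus a stimulation mix containing 100uM IBMX and 25uM Ro-20-1724 for 0.5hr at room temperature. cAMP was measured by HTRF competition, 1hr.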
# [18] = target: D(2) dopamine receptor (Homo sapiens) (UniProt P14416); test: Dopamine D2 receptor (DRD2) small molecule antagonists, cell-based qHTS assay (AID 1963595; active = well fitted inhibition curve with a large enough effect in the signal ratio in the repeat runs, with a control signal flat; the % refers to the signal ratio)
# Summary of the method: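 Readout: HTRF cAMP, cAMP-d2 competing with cellular cAMP for anti-cAMP cryptate, read after 1 h. Cells: DRD2-HEK293. Conditions: 0.1 mM Ro20-1724, 12 nM quinpirole, 200 nM NKH477, 30 min RT.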
# [19] = target: D(2) dopamine receptor (Homo sapiens) (UniProt P14416); test: Dopamine D2 receptor (DRD2) small molecule agonists, cell-based qHTS assay (AID 1963594); note: nearly all actives have a fitted effect of over 35% in size
# Summary of the method: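 HEK293 cells stably expressing DRD2 were cultured 24 h at 37 C, then given Ro20-1724 (0.1 mM final) and compounds for 10 min at room temperature. NKH477 (200nM) was then added for 30 min. cAMP was read by HTRF.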
# [20] = G protein-coupled receptor (GPCR) small molecule agonists, calcium flux assay: HEK293 wild type cell line counter screen (AID 1920065)
# Summary of the method: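 Fluorescence intensity signals activation. After overnight (18 h) culture and a 1 h calcium dye load at 37 C, compounds are added by pin tool and the plate read at 480/540 nm for 3 min in 1 s steps.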
# Chain of Muscarinic acetylcholine receptor M1 (Homo sapiens) (P11229 whole entry, looked up): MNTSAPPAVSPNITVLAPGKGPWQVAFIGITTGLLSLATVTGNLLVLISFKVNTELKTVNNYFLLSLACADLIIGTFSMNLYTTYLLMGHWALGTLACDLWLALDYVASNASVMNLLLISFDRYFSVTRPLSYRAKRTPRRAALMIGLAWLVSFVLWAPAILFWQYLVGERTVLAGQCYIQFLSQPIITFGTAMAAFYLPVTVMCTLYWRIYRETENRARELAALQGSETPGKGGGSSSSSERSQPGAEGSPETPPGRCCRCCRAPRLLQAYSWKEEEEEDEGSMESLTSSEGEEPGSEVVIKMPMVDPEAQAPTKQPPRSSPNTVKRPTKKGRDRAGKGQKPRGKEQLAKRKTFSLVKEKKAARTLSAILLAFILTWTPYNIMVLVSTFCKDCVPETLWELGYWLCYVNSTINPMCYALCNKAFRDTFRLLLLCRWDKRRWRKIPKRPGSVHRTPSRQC
# Chain of Gonadotropin-releasing hormone receptor (Homo sapiens) (P30968 whole entry, looked up): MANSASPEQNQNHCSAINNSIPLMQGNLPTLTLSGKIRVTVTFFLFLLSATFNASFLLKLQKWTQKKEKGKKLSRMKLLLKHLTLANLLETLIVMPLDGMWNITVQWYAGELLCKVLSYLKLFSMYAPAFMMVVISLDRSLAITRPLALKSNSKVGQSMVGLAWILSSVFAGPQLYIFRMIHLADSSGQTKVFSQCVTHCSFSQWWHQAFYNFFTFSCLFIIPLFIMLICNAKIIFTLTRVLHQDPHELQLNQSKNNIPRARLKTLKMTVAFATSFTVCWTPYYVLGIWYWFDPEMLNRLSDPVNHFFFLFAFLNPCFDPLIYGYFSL
# Chain of 5-hydroxytryptamine receptor 2A (Homo sapiens) (P28223 whole entry, looked up): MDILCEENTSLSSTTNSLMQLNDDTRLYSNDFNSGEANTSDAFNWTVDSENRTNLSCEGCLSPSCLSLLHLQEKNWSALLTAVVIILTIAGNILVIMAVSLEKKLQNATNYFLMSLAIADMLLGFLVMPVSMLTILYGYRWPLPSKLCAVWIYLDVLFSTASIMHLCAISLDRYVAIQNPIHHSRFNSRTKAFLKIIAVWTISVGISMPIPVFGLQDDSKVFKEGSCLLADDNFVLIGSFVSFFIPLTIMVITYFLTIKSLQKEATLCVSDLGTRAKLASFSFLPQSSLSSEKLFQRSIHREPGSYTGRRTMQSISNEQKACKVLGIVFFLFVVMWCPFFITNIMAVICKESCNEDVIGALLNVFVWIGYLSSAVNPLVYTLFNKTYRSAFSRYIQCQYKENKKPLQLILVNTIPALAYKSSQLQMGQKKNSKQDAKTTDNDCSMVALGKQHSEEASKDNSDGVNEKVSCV
# Chain of KiSS-1 receptor (Homo sapiens) (Q969F8 whole entry, looked up): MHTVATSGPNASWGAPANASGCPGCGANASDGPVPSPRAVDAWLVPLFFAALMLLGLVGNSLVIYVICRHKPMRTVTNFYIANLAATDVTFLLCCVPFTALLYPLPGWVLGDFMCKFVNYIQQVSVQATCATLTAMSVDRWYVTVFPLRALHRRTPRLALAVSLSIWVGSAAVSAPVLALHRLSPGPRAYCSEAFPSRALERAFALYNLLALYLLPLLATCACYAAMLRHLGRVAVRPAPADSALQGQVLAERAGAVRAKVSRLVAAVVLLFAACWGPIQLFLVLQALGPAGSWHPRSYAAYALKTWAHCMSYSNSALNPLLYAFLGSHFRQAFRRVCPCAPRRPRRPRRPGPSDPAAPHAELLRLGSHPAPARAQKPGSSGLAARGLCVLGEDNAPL
# Chain of Beta-2 adrenergic receptor (Homo sapiens) (P07550 whole entry, looked up): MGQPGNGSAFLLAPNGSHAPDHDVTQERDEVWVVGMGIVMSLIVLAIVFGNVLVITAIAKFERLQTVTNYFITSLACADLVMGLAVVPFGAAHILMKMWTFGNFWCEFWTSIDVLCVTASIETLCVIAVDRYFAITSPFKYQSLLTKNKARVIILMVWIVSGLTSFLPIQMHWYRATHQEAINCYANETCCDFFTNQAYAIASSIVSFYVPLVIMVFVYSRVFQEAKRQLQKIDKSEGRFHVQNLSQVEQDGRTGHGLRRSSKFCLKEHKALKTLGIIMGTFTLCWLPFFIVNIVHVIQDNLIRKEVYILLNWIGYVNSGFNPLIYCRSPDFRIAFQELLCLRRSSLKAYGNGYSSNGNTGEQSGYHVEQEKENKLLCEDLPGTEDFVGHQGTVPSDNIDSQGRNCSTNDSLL
# Chain of D(2) dopamine receptor (Homo sapiens) (P14416 whole entry, looked up): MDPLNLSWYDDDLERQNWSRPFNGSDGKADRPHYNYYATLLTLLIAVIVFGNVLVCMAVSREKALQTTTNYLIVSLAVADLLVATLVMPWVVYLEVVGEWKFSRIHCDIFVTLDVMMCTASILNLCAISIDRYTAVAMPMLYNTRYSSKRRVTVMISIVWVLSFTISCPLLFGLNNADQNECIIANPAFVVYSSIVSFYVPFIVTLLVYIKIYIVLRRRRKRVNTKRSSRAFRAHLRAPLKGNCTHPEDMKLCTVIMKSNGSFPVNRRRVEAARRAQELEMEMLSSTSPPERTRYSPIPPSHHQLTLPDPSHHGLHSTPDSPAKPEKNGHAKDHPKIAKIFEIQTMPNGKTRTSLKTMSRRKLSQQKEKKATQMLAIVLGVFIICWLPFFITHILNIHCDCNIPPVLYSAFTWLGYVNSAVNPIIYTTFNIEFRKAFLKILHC
SMILES,Potency [1],Potency [2],Potency [3],Potency [4],Potency [5],Potency [6],Potency [7],Potency [8],Potency [9],Potency [10],Potency [11],Potency [12],Potency [13],Potency [14],Potency [15],Potency [16],Potency [17],Potency [18],Potency [19],Potency [20]
CCCCCCCCO,inactive,inactive,inactive,inactive,inactive,inactive,inactive,inactive,inactive,inactive,inactive,inactive,inactive,inactive,inactive,inactive,inactive,inactive,,
C#C[C@]1(O)CC[C@H]2[C@@H]3CCc4cc(OC)ccc4[C@H]3CC[C@@]21C,inactive,54.5 µM (active) and 26.6 µM (active),inactive,inactive,inactive,inactive,inactive,inactive,inactive,,,,,inactive,inactive,inactive,,inactive,inactive,
OC[C@]1(O)OC[C@@H](O)[C@H](O)[C@@H]1O,inactive,inactive,inactive,inactive,inactive,inactive,inactive,inactive,inactive,inactive,inactive,inactive,inactive,inactive,inactive,inactive,inactive,inactive,inactive,
CCCCCCC(C)O (configuration not stated),inactive,inactive,inactive,inactive,inactive,inactive,inactive,inactive,inactive,,inactive,inactive,inactive,inactive,inactive,,inactive,inactive,inactive,
COc1cc2c(c(OC)c1OC)-c1ccc(OC)c(=O)cc1[C@@H](NC(C)=O)CC2,inactive,152 nM (active) and 217 nM (active) and 188 nM (active),inactive,inactive,,,,,,,,,,,inactive,inactive,inactive,,inactive,inactive
c1ccc(Nc2ccccc2)cc1,inactive,61.1 µM (active) and inactive,inactive,inactive,inactive,inactive,,inactive,inactive,inactive,inactive,inactive,inactive,,,inactive,,inactive,inactive,
CCO[Si](CCCNC(N)=O)(OCC)OCC,inactive,inactive,inactive,inactive,inactive,inactive,inactive,inactive,inactive,inactive,inactive,inactive,inactive,inactive,inactive,,inactive,inactive,inactive,
CC(=O)OCc1ccc2c(c1)OCO2,inactive,inactive,inactive,inactive,inactive,inactive,inactive,inactive,inactive,inactive,inactive,inactive,inactive,inactive,inactive,inactive,inactive,inactive,,
CC(CCO)CC(C)(C)C (configuration not stated),inactive,inactive,inactive,inactive,inactive,inactive,inactive,inactive,inactive,inactive,inactive,,inactive,inactive,inactive,inactive,,,inactive,
OCc1cccnc1,inactive,inactive,inactive,inactive,,inactive,,inactive,,inactive,inactive,inactive,inactive,inactive,inactive,inactive,inactive,inactive,inactive,inactive
CN(C)CCN(Cc1cccs1)c1ccccn1,inactive,inactive,inactive,inactive,inactive,inactive,inactive,,inactive,,,,,inactive,,inactive,inactive,inactive,inactive,
Oc1ccc(Cl)cc1Cc1cc(Cl)ccc1O,27.8 µM (active) and 61.1 µM (active),inactive and 33.5 µM (active),inactive,inactive,,40.8 µM (active) and inactive,41.5 µM (active) and inactive,,,inactive,inactive,inactive,inactive,,49.4 µM (active),,,inactive,inactive,
C[C@H]1C[C@H]2[C@@H]3CCC4=CC(=O)C=C[C@]4(C)[C@@]3(F)[C@@H](O)C[C@]2(C)[C@@]1(O)C(=O)CO,inactive,inactive,inactive,inactive,inactive,inactive and 793 nM (active),inactive,inactive,inactive,,,,,inactive,inactive,inactive,inactive,inactive,inactive,
